Structures are written as SMILES. About 1,500 (0.68%) of roughly 220,000 compounds were called active. The entries come from a sample that favours actives as a whole. Unmarked numbers belong to inactive results.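 How the source made its calls: active means Hck-Nef kinase inhibition above about 50% (limit read from the data); inactive means inhibition below that limit.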

For the assay, the target named is Tyrosine-protein kinase HCK (Homo sapiens) (UniProt P08631). Nature of the assay: Hck:Nef complex kinase activity blockers – biochemical, Z-Lyte FRET, 384-well, Hck-YEEI, primary screen (AID 463187).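 Further: 0% = DMSO with Hck plus Nef and 100% = Hck alone without Nef.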 As to conditions: Recombinant Hck-YEEI plus Nef, Z-Lyte FRET kinase assay; at 20 µM; stronger effect = higher value.
Chain of Tyrosine-protein kinase HCK (Homo sapiens) (P08631 whole entry, looked up): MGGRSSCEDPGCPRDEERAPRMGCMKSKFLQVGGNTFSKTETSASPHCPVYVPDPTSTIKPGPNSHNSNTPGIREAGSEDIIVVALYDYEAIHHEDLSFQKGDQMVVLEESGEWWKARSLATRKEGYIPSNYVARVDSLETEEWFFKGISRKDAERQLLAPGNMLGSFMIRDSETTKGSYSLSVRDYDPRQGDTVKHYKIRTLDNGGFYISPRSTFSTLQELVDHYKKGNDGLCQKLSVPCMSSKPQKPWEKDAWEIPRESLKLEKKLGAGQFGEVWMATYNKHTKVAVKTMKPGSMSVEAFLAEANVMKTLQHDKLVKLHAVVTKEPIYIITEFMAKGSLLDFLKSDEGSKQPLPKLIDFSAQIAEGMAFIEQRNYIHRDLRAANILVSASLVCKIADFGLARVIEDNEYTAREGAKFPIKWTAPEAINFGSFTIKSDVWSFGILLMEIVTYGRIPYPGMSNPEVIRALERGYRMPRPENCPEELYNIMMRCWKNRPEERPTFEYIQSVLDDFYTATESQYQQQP
For orientation: inhibition means the drop in the measured response relative to a control, in per cent. For `CCOC(=O)c1c(N)n(CCN2CCOCC2)c2nc3ccccc3nc12`, the inhibition was -2.81%. On to `O=C1NC(=O)N(Cc2ccco2)C(=O)/C1=C\c1ccc(-c2ccc(F)cc2)o1`, for which the inhibition is 59.4% (active).

Turning to `O=C(N/N=C/c1c(O)n(Cc2ccccc2)c(=O)[nH]c1=O)c1ccccc1`, the inhibition was 1.83%. Consider `COc1cc(Cn2c(N)c(C(=O)NCc3ccco3)c3nc4ccccc4nc32)cc(OC)c1OC`, for which the inhibition was 66.7% (active). The same measure for `CNC(=O)O/N=C(\N)Cc1csc2ccccc12`: 13.9%; for `COc1cccc(N2C(=O)NC(=O)/C(=C\c3ccc([N+](=O)[O-])s3)C2=O)c1`: 92.8% (active). For the molecule `O=C1NC(=O)N(c2ccccc2)C(=O)/C1=C/c1ccc([N+](=O)[O-])s1`, the inhibition was 20.3%. As for `Cc1cccc(N2C(=O)NC(=O)/C(=C\c3cnn(-c4ccccc4)c3)C2=O)c1`, the figure is 5.24%; as for `Cc1cccc(NC(=O)OC2CN3CCC2CC3)c1` (stereo not given), 13.5%; as for `O=C1NC(=O)N(Cc2ccco2)C(=O)/C1=C\c1cccn1CCOc1ccccc1`, 27.2%.

Regarding `CC1=C(C(=O)Nc2ccccc2)S(=O)(=O)CCO1`, the inhibition is 26.8%. As for `Cc1cc(/C=C2/C(=O)NC(=O)N(Cc3ccco3)C2=O)c(C)n1-c1ccc(C(=O)O)cc1`, the inhibition was 49.2%. Take `CSc1nc2ccc(C)cc2c(=O)n1-c1cccnc1`: the inhibition was 4.59%.

Take `O=C(Cn1c(=O)n(CC2CS2)c2ccccc21)N1CCCCC1` (stereo not given): the inhibition is -9.69%. The same measure for `CCOC(=O)c1c(N)n(Cc2ccccc2)c2nc3ccccc3nc12`: 9.2%.
